Assay in all cases: DAPPL (digital affinity profiling via proximity ligation, sequencing); 10 mM Tris-HCl pH 7.5, 50 mM NaCl, 1 mM DTT, 4% glycerol, room temperature, 30 min; GST-TFs on glutathione beads, 16-mer random dsDNA library, 0.1% formaldehyde crosslink after washing; high values mean tight binding
One assay deals with T1, FEV (Homo sapiens, UniProt Q99581 1-238).
T1 sequence: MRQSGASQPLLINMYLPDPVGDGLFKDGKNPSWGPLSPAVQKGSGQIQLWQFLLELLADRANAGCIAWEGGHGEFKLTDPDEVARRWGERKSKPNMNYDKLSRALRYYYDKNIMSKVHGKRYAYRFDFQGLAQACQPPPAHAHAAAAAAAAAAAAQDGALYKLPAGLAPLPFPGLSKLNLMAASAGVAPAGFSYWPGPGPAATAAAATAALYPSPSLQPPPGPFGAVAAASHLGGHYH
The conditions noted are these: protein: recombinant; tags: N-terminal GST; dsDNA, one strand shown. The method, boiled down:
(§1)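 Binding signal is defined as a hexamer's read frequency for one factor over its frequency for the tag-only sample. To obtain reads, GST-fused human transcription factors were expressed in yeast, captured on glutathione beads, barcoded with DNA and pooled with that sample. Pools met 200 nmole of a 16-mer random double-stranded DNA library in Tris/NaCl/DTT/glycerol buffer for 30 min at room temperature before washing, 0.1% formaldehyde crosslinking, proximity ligation (BsaI/T4 ligase, 1 h, 37 °C), PCR and Illumina NextSeq500 sequencing.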

In another assay the target is ETV5 (Homo sapiens, UniProt P41161 1-510). Particulars: protein: recombinant; tags: N-terminal GST; dsDNA, one strand shown. The method in brief: as §1
Sequence of ETV5 (P41161 whole entry): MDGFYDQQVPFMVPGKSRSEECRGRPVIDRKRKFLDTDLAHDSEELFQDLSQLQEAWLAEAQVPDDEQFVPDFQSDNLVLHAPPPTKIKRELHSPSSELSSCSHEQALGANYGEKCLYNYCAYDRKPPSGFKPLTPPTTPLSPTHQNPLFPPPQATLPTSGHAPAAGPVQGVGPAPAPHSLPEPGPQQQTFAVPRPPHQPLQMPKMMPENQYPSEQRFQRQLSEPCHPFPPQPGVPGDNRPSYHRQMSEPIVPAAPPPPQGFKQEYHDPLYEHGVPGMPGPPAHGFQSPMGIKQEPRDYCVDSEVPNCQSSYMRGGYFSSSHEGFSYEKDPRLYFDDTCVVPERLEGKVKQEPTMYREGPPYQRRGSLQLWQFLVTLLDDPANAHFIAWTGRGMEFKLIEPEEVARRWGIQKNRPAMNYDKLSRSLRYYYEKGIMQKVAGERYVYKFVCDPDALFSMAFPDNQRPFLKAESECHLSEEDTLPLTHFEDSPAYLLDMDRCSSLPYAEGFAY
Another assay deals with HSF1 (Homo sapiens, UniProt Q00613 1-529). The conditions noted are these: protein: recombinant; tags: N-terminal GST; chain copies: 3; dsDNA, one strand shown. The method, boiled down:
as §1

The next assay deals with T2, SPIC (Homo sapiens, UniProt Q8N5J4 1-248).
T2 sequence: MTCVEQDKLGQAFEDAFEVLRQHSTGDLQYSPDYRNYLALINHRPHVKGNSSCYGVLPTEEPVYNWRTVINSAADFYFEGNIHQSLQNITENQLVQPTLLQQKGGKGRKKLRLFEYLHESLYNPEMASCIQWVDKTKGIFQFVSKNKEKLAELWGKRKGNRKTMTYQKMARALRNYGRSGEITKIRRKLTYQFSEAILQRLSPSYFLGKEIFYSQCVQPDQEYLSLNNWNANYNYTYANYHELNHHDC
Particulars: protein: recombinant; tags: N-terminal GST; dsDNA, one strand shown. The method in brief: as §1

Another assay deals with ELF4 (Homo sapiens, UniProt Q99607 1-663). Particulars: protein: recombinant; tags: N-terminal GST; dsDNA, one strand shown. The method, boiled down:
as §1

For another assay, the target named is T3, ELK4 (Homo sapiens, UniProt P28324-2 1-405).
T3 sequence: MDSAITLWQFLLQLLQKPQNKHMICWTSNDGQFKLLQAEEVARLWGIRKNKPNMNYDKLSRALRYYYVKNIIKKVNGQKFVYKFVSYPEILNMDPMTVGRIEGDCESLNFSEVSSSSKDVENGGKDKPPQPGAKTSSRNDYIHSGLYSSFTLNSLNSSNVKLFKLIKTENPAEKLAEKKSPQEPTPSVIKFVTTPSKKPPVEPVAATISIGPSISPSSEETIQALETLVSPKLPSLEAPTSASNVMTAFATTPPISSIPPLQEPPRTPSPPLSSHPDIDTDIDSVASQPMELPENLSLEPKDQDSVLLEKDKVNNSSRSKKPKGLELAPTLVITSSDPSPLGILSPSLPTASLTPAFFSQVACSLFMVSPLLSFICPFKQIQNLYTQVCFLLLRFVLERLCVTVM
The conditions noted are these: protein: recombinant; tags: N-terminal GST; dsDNA, one strand shown. The method, boiled down:
as §1

In a further assay the target is T4, ETV2 (Homo sapiens, UniProt O00321 1-342).
T4 sequence: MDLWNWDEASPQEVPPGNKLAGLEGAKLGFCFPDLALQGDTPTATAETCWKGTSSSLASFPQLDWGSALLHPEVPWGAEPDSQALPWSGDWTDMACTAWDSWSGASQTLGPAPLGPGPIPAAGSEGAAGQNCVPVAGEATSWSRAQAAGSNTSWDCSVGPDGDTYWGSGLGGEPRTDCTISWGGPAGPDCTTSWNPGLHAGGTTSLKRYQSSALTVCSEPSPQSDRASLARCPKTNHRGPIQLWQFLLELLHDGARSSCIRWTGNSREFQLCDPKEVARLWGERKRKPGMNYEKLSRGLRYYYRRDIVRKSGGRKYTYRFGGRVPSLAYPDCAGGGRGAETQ
Particulars: protein: recombinant; tags: N-terminal GST; dsDNA, one strand shown. The method in brief: as §1

For a further assay, the target named is T5, ELF3 (Homo sapiens, UniProt P78545 1-371).
T5 sequence: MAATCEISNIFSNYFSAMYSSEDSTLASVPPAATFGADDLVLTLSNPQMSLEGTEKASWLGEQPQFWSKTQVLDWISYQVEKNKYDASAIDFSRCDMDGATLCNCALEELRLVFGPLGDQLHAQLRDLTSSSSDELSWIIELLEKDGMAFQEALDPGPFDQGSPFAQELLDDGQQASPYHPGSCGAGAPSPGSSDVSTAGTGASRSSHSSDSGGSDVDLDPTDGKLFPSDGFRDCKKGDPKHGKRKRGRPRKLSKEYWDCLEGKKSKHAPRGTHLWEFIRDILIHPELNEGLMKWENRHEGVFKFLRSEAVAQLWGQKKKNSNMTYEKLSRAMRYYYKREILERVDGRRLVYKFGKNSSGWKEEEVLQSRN
Particulars: protein: recombinant; tags: N-terminal GST; dsDNA, one strand shown. The method in brief: as §1

Another assay deals with CRX (Homo sapiens, UniProt O43186 1-299). The conditions noted are these: protein: recombinant; tags: N-terminal GST; dsDNA, one strand shown. The method in brief:
as §1

For another assay, the target named is ETV1 (Homo sapiens, UniProt P50549 1-477). The conditions noted are these: protein: recombinant; tags: N-terminal GST; dsDNA, one strand shown. The method, boiled down:
as §1

A further assay concerns the target T6, ERF (Homo sapiens, UniProt P50548 1-548).
T6 sequence: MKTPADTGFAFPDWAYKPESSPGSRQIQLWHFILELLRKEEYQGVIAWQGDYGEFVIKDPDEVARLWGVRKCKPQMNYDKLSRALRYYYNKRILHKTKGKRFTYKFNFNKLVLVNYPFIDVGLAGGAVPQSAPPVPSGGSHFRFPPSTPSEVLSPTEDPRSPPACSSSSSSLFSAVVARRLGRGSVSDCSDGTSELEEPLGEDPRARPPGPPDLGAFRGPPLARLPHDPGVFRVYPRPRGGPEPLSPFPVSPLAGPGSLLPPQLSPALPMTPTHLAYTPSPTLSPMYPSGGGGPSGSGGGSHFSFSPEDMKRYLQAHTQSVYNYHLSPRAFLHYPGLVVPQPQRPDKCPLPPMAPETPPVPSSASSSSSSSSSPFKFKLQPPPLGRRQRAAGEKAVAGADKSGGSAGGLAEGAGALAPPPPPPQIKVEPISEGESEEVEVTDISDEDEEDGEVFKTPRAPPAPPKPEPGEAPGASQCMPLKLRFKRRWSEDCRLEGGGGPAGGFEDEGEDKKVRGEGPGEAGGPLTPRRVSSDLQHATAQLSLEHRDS
Particulars: protein: recombinant; tags: N-terminal GST; dsDNA, one strand shown. The method in brief: as §1

A further assay addresses T7, ETV3L (Homo sapiens, UniProt Q6ZN32 1-361).
T7 sequence: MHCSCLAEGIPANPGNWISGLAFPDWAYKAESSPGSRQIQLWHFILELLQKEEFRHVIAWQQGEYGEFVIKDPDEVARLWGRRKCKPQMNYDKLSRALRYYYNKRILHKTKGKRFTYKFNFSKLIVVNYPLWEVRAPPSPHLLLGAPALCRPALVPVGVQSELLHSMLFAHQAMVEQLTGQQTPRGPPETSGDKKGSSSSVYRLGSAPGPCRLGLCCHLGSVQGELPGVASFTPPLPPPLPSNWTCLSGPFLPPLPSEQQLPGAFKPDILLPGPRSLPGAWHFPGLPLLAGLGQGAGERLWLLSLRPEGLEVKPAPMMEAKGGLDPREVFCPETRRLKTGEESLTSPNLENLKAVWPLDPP
The conditions noted are these: protein: recombinant; tags: N-terminal GST; dsDNA, one strand shown. The method in brief:
as §1

For another assay, the target named is T8, ETS2 (Homo sapiens, UniProt P15036 1-469).
T8 sequence: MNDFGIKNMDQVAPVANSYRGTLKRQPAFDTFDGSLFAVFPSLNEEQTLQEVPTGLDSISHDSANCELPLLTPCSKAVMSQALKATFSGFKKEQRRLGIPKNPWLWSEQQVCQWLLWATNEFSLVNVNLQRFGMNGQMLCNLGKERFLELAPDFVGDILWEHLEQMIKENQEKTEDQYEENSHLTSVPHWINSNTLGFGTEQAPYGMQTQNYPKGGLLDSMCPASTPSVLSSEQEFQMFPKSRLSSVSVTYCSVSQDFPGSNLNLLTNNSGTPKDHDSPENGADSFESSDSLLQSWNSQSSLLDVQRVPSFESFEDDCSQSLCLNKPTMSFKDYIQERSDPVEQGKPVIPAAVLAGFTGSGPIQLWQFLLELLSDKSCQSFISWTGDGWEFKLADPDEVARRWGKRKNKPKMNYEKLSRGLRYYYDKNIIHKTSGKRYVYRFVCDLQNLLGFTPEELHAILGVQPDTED
Particulars: protein: recombinant; tags: N-terminal GST; dsDNA, one strand shown. The method in brief:
as §1

The target of the next assay is T9, SPDEF (Homo sapiens, UniProt O95238 1-335).
T9 sequence: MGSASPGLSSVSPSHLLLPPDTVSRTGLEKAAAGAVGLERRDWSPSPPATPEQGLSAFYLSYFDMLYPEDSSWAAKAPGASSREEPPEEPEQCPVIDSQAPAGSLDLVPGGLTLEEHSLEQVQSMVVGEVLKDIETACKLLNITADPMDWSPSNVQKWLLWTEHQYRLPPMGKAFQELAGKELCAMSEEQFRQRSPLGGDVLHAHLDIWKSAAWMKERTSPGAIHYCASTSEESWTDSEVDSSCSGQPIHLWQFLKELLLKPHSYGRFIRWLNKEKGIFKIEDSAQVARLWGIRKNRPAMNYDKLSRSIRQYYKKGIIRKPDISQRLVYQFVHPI
Particulars: protein: recombinant; tags: N-terminal GST; dsDNA, one strand shown. The method in brief: as §1

A further assay has as its target T10, ETV7 (Homo sapiens, UniProt Q9Y603 1-341).
T10 sequence: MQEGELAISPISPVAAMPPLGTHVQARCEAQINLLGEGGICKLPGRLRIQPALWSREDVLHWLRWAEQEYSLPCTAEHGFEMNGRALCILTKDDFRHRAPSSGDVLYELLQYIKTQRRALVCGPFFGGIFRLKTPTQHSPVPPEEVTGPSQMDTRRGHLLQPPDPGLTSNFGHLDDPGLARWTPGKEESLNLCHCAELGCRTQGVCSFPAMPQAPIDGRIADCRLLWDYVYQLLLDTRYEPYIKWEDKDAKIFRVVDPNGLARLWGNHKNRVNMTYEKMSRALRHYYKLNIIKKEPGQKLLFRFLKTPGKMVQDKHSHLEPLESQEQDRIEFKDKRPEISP
Particulars: protein: recombinant; tags: N-terminal GST; dsDNA, one strand shown. The method in brief:
as §1

The next assay deals with T11, ELF5 (Homo sapiens, UniProt Q9UKW6-2 1-255).
T11 sequence: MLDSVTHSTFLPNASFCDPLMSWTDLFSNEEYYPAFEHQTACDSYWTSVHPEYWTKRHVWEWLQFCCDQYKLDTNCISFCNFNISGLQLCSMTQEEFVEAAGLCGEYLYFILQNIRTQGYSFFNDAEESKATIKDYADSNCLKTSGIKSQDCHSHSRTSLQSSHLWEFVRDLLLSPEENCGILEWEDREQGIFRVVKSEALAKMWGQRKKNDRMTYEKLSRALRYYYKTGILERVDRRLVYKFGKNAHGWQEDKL
The conditions noted are these: protein: recombinant; tags: N-terminal GST; dsDNA, one strand shown. The method in brief:
as §1

In a further assay the target is T12, ETV3 (Homo sapiens, UniProt P41162-2 1-143).
T12 sequence: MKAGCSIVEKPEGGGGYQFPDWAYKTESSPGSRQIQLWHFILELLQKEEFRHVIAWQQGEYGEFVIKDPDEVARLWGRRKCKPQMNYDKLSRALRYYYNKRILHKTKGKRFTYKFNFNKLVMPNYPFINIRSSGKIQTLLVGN
The conditions noted are these: protein: recombinant; tags: N-terminal GST; dsDNA, one strand shown. The method in brief:
as §1

The next assay has as its target ETV6 (Homo sapiens, UniProt P41212 1-452). The conditions noted are these: protein: recombinant; tags: N-terminal GST; dsDNA, one strand shown. The method, boiled down: as §1

Sequence of CRX (O43186 whole entry): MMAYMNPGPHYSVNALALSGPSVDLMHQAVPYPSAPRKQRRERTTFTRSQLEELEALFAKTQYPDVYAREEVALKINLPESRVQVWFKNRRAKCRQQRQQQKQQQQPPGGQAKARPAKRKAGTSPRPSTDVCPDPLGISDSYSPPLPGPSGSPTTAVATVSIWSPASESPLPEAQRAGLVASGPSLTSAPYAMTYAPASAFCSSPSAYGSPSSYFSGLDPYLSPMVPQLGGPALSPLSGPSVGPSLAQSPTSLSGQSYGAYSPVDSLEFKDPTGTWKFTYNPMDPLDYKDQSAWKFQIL
Sequence of ELF4 (Q99607 whole entry): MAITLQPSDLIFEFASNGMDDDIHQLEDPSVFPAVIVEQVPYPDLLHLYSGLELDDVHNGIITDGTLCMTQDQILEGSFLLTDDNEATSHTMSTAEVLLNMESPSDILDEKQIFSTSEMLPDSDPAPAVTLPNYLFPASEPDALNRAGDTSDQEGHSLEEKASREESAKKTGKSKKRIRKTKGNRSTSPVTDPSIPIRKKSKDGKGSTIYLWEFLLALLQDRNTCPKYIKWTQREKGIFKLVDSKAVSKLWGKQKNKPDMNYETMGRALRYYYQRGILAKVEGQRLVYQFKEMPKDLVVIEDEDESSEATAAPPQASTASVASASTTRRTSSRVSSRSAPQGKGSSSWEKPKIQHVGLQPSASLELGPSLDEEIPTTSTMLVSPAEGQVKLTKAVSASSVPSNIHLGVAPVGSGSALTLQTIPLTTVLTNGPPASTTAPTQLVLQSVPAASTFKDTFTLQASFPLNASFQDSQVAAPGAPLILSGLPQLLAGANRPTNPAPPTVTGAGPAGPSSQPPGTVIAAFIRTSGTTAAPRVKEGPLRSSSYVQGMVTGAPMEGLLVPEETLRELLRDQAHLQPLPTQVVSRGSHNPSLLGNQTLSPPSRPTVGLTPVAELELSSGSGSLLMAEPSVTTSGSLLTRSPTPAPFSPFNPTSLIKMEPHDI
Sequence of ETV6 (P41212 whole entry): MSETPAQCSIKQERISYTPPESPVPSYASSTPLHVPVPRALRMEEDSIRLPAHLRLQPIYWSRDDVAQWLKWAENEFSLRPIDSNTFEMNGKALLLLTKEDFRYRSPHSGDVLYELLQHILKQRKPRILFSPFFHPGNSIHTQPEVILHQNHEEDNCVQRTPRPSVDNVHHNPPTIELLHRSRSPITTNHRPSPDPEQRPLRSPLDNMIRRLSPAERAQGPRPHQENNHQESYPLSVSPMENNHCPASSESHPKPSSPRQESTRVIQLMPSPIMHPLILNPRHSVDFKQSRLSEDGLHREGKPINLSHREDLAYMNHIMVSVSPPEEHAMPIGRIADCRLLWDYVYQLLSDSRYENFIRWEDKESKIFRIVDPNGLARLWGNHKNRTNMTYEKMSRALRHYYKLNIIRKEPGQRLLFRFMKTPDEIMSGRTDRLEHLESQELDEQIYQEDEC
Sequence of ETV1 (P50549 whole entry): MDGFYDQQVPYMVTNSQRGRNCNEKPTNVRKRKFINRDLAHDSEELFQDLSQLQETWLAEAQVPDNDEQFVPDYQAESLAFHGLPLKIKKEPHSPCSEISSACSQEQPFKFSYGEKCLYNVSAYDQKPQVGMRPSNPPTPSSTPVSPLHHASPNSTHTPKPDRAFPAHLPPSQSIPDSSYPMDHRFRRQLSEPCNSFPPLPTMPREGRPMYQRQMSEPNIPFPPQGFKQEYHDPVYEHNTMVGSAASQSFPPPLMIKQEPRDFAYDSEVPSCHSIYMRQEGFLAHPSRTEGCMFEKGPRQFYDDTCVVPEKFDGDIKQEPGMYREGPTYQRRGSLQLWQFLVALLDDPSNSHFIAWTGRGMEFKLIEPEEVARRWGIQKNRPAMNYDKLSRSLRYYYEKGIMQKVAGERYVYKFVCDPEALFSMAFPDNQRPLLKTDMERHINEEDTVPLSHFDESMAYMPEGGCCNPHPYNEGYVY
Sequence of HSF1 (Q00613 whole entry): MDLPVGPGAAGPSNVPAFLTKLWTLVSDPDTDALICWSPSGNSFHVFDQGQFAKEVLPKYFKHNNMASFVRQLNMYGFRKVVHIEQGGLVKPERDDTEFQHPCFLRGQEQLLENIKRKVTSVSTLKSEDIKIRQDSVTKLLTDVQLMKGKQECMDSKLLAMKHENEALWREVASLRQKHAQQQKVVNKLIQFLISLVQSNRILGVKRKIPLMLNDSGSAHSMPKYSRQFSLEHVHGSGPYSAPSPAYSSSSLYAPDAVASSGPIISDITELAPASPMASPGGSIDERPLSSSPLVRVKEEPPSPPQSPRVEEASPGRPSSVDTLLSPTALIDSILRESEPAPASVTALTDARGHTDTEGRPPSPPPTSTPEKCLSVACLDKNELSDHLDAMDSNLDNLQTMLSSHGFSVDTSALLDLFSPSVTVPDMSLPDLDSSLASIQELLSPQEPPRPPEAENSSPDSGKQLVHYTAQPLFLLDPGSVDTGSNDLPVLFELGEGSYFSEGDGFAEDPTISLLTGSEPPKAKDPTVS

On to AATACA, for which the binding signal is 1.38 fold enrichment (6-mer frequency, TF over GST control) in the assay with FEV; 1.33 fold enrichment (6-mer frequency, TF over GST control) in the assay with ETV5; 1.25 fold enrichment (6-mer frequency, TF over GST control) with HSF1; 1.21 fold enrichment (6-mer frequency, TF over GST control) in the assay with SPIC; 1.3 fold enrichment (6-mer frequency, TF over GST control) in the assay with ELF4; 1.29 fold enrichment (6-mer frequency, TF over GST control) in the assay with ELK4. The binding signal is 1.45 fold enrichment (6-mer frequency, TF over GST control) with ETV2; 1.18 fold enrichment (6-mer frequency, TF over GST control) with ELF3; 1.33 fold enrichment (6-mer frequency, TF over GST control) in the assay with CRX; 1.31 fold enrichment (6-mer frequency, TF over GST control) in the assay with ETV1; 1.43 fold enrichment (6-mer frequency, TF over GST control) in the assay with ERF; 1.27 fold enrichment (6-mer frequency, TF over GST control) with ETV3L. For the same sequence, the binding signal with ETS2 is 1.25 fold enrichment (6-mer frequency, TF over GST control); with SPDEF, 1.37 fold enrichment (6-mer frequency, TF over GST control); with ETV7 it was 1.41 fold enrichment (6-mer frequency, TF over GST control); with ELF5, 1.4 fold enrichment (6-mer frequency, TF over GST control); with ETV3 it was 1.28 fold enrichment (6-mer frequency, TF over GST control); in the assay with ETV6, 1.34 fold enrichment (6-mer frequency, TF over GST control).
